SW480 rerep: A quantitative high throughput screen for small molecules that induce DNA re-replication in SW480 colon adenocarcinoma cells; SW480 DNA re-replication, Hoechst DNA content imaging, 48 h; Potency, µM (titrated, usually from 46.1 µM), for inactives: at the top dose re-replication activation, usual class: activators; hit rate 1.8% among 340,000; AID 624297, 2012; further: potency means the concentration at half of the fitted maximal effect; % of control where 0% means no effect; nearly all actives have a fitted effect of over 55% in size
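Readout is total intensity of Hoechst-stained nuclei, excited at 405 nm and collected at 500-530 nm. Compound treatment lasted 48 hr at 37 C in 5% CO2 before staining.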
DT40 TDP1 no CPT: qHTS for Inhibitors of human tyrosyl-DNA phosphodiesterase 1 (TDP1): qHTS in cells in absence of CPT; DT40 Tdp1-/- hTDP1 cells, no CPT, ATP luminescence, 48 h; Potency, µM (titrated, usually from 46.2 µM), for the others: at the highest dose activity change, negative = growth inhibition, actives largely listed as inhibitors; hit rate 15% among 420,000; further: potency means the concentration at half of the fitted maximal effect; on the % scale 0 is the no-effect control and ±100 the full control effect; nearly all actives have a fitted effect of over 55% in size
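Camptothecin absent (DMSO only). Human TDP1-complemented DT40 knockout cells, 400 cells/well, 37 °C for minimum 48 hr; ATP measured via CellTiter-Glo, 30 min dark incubation, luminescence.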
BCR signal inh: qHTS Assay to Find Inhibitors of Chronic Active B-Cell Receptor Signaling | hit rate 0.05% among 340,000 | Potency, µM (titrated, usually from 46.1 µM), inactives show at the top dose activity change, negative = inhibition, actives largely listed as inhibitors | AID 493014, 2011 | ABC-DLBCL IkBa-CBG/CBR reporter, luminescence ratio, 4 h; active means well fitted inhibition curve with a large enough effect in the signal ratio, with a control signal flat, not every such curve was filed as active; inconclusive means small, poorly fitted or top-dose-only effect, or effect the other way, or a change in a side signal; the % refers to the signal ratio;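 further: potency means the concentration at half of the fitted maximal effect; plate controls were basal doxycycline-induced cells for no effect and cells given 10 µM MG132 for full effect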
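Cell line TMD8 (human ABC DLBCL), stably expressing tet-inducible CBG68-IkBa fusion and CBR; IMDM/0.5% FBS; cpd up to 46 uM; dox induction, 4 h, 37C/5% CO2; dual luminescence; green/red ratio; MG132 control.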
IL1B secr inh: qHTS for Inhibitors of Inflammasome Signaling: IL-1-beta AlphaLISA Primary Screen; activity change, % at 57.5 µM; hit rate 4.7% among 360,000; THP-1 LPS/ATP IL-1B secretion, AlphaLISA, 16 h; active compounds read low; AID 743279, 2014; in the data active means activity change below about -50%; inconclusive means mostly about -30% to -49%; further: on the % scale 0 is the no-effect control and ±100 the full control effect
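Secreted IL-1B measured by AlphaLISA bead assay after 16 h compound exposure of THP-1 cells; compounds (final up to 57.5 uM) added 1 h before LPS (250 ng/mL) and ATP (1.25 mM) stimulation; lower signal means less secretion.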
MCF10A rerep: A quantitative high throughput screen for small molecules that induce DNA re-replication in MCF 10a normal breast cells; AID 624296, 2012; hit rate 2.9% among 350,000; Potency, µM (doses to about 46.1 µM), without a hit: at the top dose activity, positive = re-replication, most hits filed as activators; MCF 10A DNA re-replication, Hoechst nuclear intensity, 48 h; further: potency means the concentration at half of the fitted maximal effect; % of control where 0% means no effect; nearly all actives have a fitted effect of over 50% in size
TDP1 cell CPT: qHTS for Inhibitors of human tyrosyl-DNA phosphodiesterase 1 (TDP1): qHTS in cells in presence of CPT. chicken DT40 Tdp1-/-;hTDP1 cells + 20 nM CPT, ATP luminescence, 48 h. Potency, µM (series often up to 46.2 µM), inactives show top-dose activity change, negative = growth inhibition, actives largely listed as inhibitors. hit rate 12% among 420,000. AID 686979, 2013; further: potency means the concentration at half of the fitted maximal effect; on the % scale 0 is the no-effect control and ±100 the full control effect; nearly all actives have a fitted effect of over 55% in size
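Chicken DT40 Tdp1-/- cells complemented with human TDP1, 400 cells/well, exposed to compounds plus 20 nM camptothecin for at least 48 h at 37 C; viability read as ATP content by CellTiter-Glo luminescence.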
Starred values were filed as active, the others as inactive; ? = inconclusive; . = not tested or not shown. Only some compounds are listed: those with a hit (about 19% of all), similar ones and a draw of the others. Unless noted, the call rests on the fitted dose curve; in most records, active means well fitted curve in the direction sought with a large enough effect; inconclusive means small, poorly fitted or top-dose-only effect, or another doubt; inactive means no such curve, though single readings can be large; an effect the other way counts as inactive or inconclusive.

SMILES | SW480 rerep | DT40 TDP1 no CPT | BCR signal inh | IL1B secr inh | MCF10A rerep | TDP1 cell CPT
CC(C)NC(=O)C1CCCN(S(=O)(=O)c2ccc3c(ccn3C)c2)C1 (configuration not stated) | . | -19% | . | . | . | -21%
Nc1nc2ccccc2n1CCOc1ccccc1Cl | 9% | 26µM* | ? | -80* | ? | ?
Cn1cc(/C=C/c2ccnc3ccccc23)c2ccccc21 | . | 11µM* | . | . | . | ?
Cc1ccc(S(=O)(=O)N2CCCc3cc(NC(=O)c4ccc(C(C)(C)C)cc4)ccc32)cc1 | . | 3.7µM* | . | . | . | 4.1µM*
CC(=O)c1cccc(NC(=O)COC(=O)CCC(=O)c2cccs2)c1 | -4% | 1% | -2% | 20 | -1% | 19%
CCCC(=O)Nc1cccc(-c2nc3ccccc3c(=O)o2)c1 | -2% | 3% | ? | -2 | 4% | 39%
O=C(Nc1ccc(C2CC2(Cl)Cl)cc1)c1ccccc1Br (configuration not stated) | 2% | 13µM* | ? | ? | ? | 18µM*
O=C(NCc1ccccc1)C(=O)NCC(c1ccco1)S(=O)(=O)c1ccccc1 (configuration not stated) | . | -20% | -3% | . | . | -5%
CC(=O)Nc1cc(N=Cc2ccc(O)cc2O)c(Cl)cc1Cl | ? | ? | ? | -102* | 21µM* | ?
NC(=O)NC(=O)COC(=O)CCSc1ccccc1 | -6% | -21% | -8% | 23 | -3% | 24%
CN(C)CCC1(C2=CCCC2)CC/C(=C/c2ccc(Cl)cc2)C1=O (configuration not stated) | ? | 8.2µM* | . | -111* | ? | 7.3µM*
c1ccc(CCCNCCCn2cnc3c(OCc4ccccc4)ncnc32)cc1 | 0% | 12µM* | . | -86* | ? | 10µM*
CC(C)c1nn2c(=O)cc(COC(=O)c3cccc(NC(=O)c4cccs4)c3)nc2s1 | . | -27% | . | . | . | -3%
COC(=O)CN1C(=O)CSc2ccc(S(=O)(=O)Nc3cccc(Br)c3)cc21 | . | ? | . | . | . | -20%
COc1ccccc1C(=O)N(Cc1sccc1C)C1CCS(=O)(=O)C1 (configuration not stated) | 4% | 3% | 0% | -9 | 4% | -11%
CN1C[C@@H]2[C@@H]3C(=O)N(C)C(=O)[C@@H]3[C@](Cc3ccccc3)(C1=O)N2C(=O)c1ccccc1 | -11% | -2% | . | 50 | ? | -6%
Nc1ccc(C(=O)N/N=C/c2sc(N3CCOCC3)nc2-c2ccccc2)cc1 | -8% | ? | ? | -24 | 15% | ?
COc1ccc(N(C(=O)c2snc(C(N)=O)c2N)C(C(=O)NC2CCCCC2)c2ccc(C)o2)cc1 (configuration not stated) | ? | 16µM* | -7% | -50* | -18% | ?
CC1(C)CC(=O)C2=C(C1)Nc1ccccc1NC2c1cc(Cl)ccc1O (configuration not stated) | -4% | 23µM* | 3% | -18 | 0% | 18µM*
O=C(Nc1ccc(Cl)cc1)/C(=C/c1cccc(O)c1)c1nc2ccccc2s1 | 21µM* | 4.6µM* | ? | -101* | 4.1µM* | 5.2µM*
COc1ccc2c(c1)C(=NN)c1cc(OC)ccc1-2 | 2% | ? | -3% | -1 | -5% | 16µM*
CC1CCC(NC(=O)CCCn2sc3ccccc3c2=O)CC1 (configuration not stated) | 0% | ? | 14% | 14 | 1% | ?
CC(=O)N1CCN(C2=Nc3cccc4cccc2c34)CC1 | -1% | -3% | 0% | -66* | -1% | -7%
Cc1cccc(CNc2nc(-c3ccc4c(c3)OCO4)nc3ccccc23)c1 | . | 23µM* | . | . | . | ?

Screening data: PubChem, National Center for Advancing Translational Sciences (NCATS)
